Test results reported in PubChem BioAssay AID624352 (Sanford-Burnham Center for Chemical Genomics, 2012).
Hit rate of the full screen: of about 360,000 compounds, about 2,600 (0.72%) were called active.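 How the source made its calls: active means inhibition of the luminescence signal of 40% or more relative to plate controls, in a single-dose primary screen at 18.75 µM; inactive means the rest.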 Only a selection was taken, and actives are over-represented in it overall.

test: blockers of HIF-2a driven luciferase – luminescence, 786-0 RCC cells, primary screen (AID 624352); settings: 786-0 RCC cells HIF-2a reporter, overnight, at 18.8 µM, stronger effect = higher value

inhibition, inactive:
CC(C)Cn1c(N)c(C(=O)COC(=O)C2CCCN2C(=O)c2cccs2)c(=O)n(C)c1=O (centres undefined) 4.33%
CC1(C)C2CCC13CS(=O)(=O)NC3C2 (centres undefined) 14.9%
N#Cc1ccc(OCC(=O)Nc2nc(-c3ccccn3)cs2)cc1 21.4%
O=C(NC(=S)Nc1ccc(Cl)cc1Cl)C1CC1 -294%
Cc1ccnc(NC(=O)CCNS(=O)(=O)c2ccc(C)c(C)c2)c1 -176%
O=C(COC(=O)c1cccc(Cl)c1)NC1CCCCCCC1 6.27%
COC(=O)c1cc(C(=O)NC(C)C2CC3CCC2C3)cc([N+](=O)[O-])c1 (centres undefined) 18.1%
CC(NCC(=O)Nc1ccccc1C(=O)NC1CC1)c1ccccc1Cl (centres undefined) 3.17%
CCCn1c(C)cc(C(=O)COC(=O)c2c(C)nn(-c3ccccc3)c2C)c1C -28.6%
COc1ccc(CNC(=O)COC(=O)c2sccc2C)cc1OC -10.1%
CCCCN(C(=O)CCNC(=O)NC12CC3CC(CC(C3)C1)C2)c1c(N)n(CCCC)c(=O)[nH]c1=O 4.48%
Oc1c(CN2CCOCC2)ccc(CN2CCOCC2)c1O 9.75%
COc1ccc(C(CNC(=O)c2ccc(S(=O)(=O)Nc3ccccc3F)cc2)N(C)C)cc1 (centres undefined) 4.08%
Nc1nc(Br)c2ccccc2c1-c1ccc(F)cc1 5.57%
Cn1c(=NC(=O)c2ccc3c(c2)OCCO3)sc2cc(S(C)(=O)=O)ccc21 -28.1%
O=C(O)c1ccc(N=NN2CCOCC2)cc1 10.1%
O=C(c1ccccc1)C(O)(CN1CCCCC1)c1ccccc1 (centres undefined) 13.3%
COc1ccc(CNc2c(CO)cnc3c2cnn3C)cc1 17.6%
CCN(CC)S(=O)(=O)c1ccc(NC(=O)c2cnc(C)cn2)cc1 11%
Cc1ccc(CNC(=O)c2cccnc2Cl)cc1 2.18%
CC(C)[C@H](NC(=O)c1ccccc1F)C(=O)Nc1cccc(S(=O)(=O)N2CCOCC2)c1 6.68%
COc1cc(/C=N/NC(=O)Nc2ccccc2)ccc1OCCOc1ccccc1C -9.55%
CC(C)=CCN1CCN(CCCc2ccccc2)CC1CCO (centres undefined) 16.8%
CCCNC(=O)C1(C)CCCN(Cc2c(C)nn(-c3ccccc3)c2C)C1 (centres undefined) 6.85%
CC1=NC2(CCCc3c2no[n+]3[O-])N(O)C1(C)C (centres undefined) -5.63%
Cc1[nH]c2ccc(S(N)(=O)=O)cc2c1C 11.6%
Cc1cc(Br)cn2c(Cc3ccccc3C(F)(F)F)c(C3CCCCC3)nc12 7.15%
CC(C)(C)OC(=O)N/N=C/c1ccc(C(=O)O)cc1 4.48%
Cc1cc(C)n(C(=O)CCNC(=O)c2ccccc2Cl)n1 5.47%
O=C(Nc1ccc(OCC(=O)N2CCOCC2)cc1)c1cc(F)c(F)cc1Cl -39.3%
Cc1cc(C)c(S(=O)(=O)N2CCOCC2)cc1C 16.4%
COc1ccccc1C(=O)Nc1nc2nc(-c3ccccc3)cc(=O)n2[nH]1 4.83%
COc1ccccc1/C=C/C(=O)NC1CC2CCC1C2 (centres undefined) -129%
O=S(=O)(NCc1ccccn1)c1ccc(Br)s1 -3.82%
CC(OC(=O)/C=C/c1ccccc1)C(=O)NC1CCCCC1C (centres undefined) 8.8%
CCOC(=O)c1nn(-c2ccccc2F)c2nc(Nc3ccccc3)cc(=O)n12 7.21%
NC(N)=Nc1nc2ccc(Br)cc2c(=O)[nH]1 -20.2%
CN(C)CCn1c2c(c(SCC(=O)Nc3ccccc3C(F)(F)F)nc1=O)CCCC2 11.7%
CC1Cc2ccccc2N1C1=CC(=O)CC(C)(C)C1 (centres undefined) 9.32%
CN(C(=O)c1cccc(NC(=O)Cc2cccc(NC(=O)C3CCCN(C(=O)C4CC4)C3)c2)c1)C1CCC1 (centres undefined) 11.8%
Cc1sc(NC(=S)NC(=O)c2cccs2)nc1-c1ccc(CC(C)C)cc1 -5.06%
Cc1ccc(C2=NN(C(=O)COc3ncnc4ccccc34)C(c3ccco3)C2)cc1 (centres undefined) 6.33%
CC1CN(C(=O)COC(=O)c2cccc(NS(=O)(=O)c3ccccc3)c2)CC(C)O1 (centres undefined) 10.2%
C[C@H]1CN([C@@H](C)CO)C(=O)CCCn2cc(nn2)CO[C@@H]1CN(C)S(=O)(=O)c1cccs1 6.28%
CCc1ccc(Oc2nc([N+](=O)[O-])nn2C)cc1 -0.728%
CCCC(C(=O)N1CCOCC1)N1C(=O)C2C3C=CC(C3)C2C1=O (centres undefined) 5.26%
Cc1csc(NC(=O)CSc2ccc(-c3ccc(F)cc3)nn2)n1 -4.55%
COCCN(C(=O)CCC(=O)Nc1ccccn1)C(C(=O)NCCC(C)C)c1ccc(OC)cc1 (centres undefined) 12.7%
CC=CCn1c(SCCCc2ccccc2)nc2c1c(=O)[nH]c(=O)n2C 3.87%
CCc1cccc(NC(=O)CCCN2C(=O)C(c3ccccc3)Oc3cccnc32)c1 (centres undefined) 9.51%
CCCc1nc2c([nH]1)C(c1cccnc1)C(C#N)=C(N)O2 (centres undefined) 20.2%
O=C(COC(=O)Cc1ccccc1F)NCCc1ccccc1 -1.26%
CC1(C(=O)O)CCN1C(=O)/C=C/c1ccccc1 (centres undefined) 3.94%
Cc1cc(C)c(NC(=O)c2oc3ccccc3c2COc2ccccc2)c(C)c1 1.23%
CCCN(CC(=O)Nc1ccccc1OC)C(=O)CCC(=O)c1ccc(F)cc1 -7.63%
C/C(=N\NS(=O)(=O)c1ccc(Cl)cc1)c1ccc(NC(=O)c2ccco2)cc1 -80.3%
COc1cc2c(cc1OC)C(Nc1ccc(S(N)(=O)=O)cc1)=NC(C)(C)C2 8.2%
Cc1ccc2[nH]c(C(=O)O)c(NC(=O)c3ccccc3[N+](=O)[O-])c2c1 13.4%
CN(C(=O)CN1C(=O)/C(=C/c2ccc(Cl)cc2)SC1=S)C1CCS(=O)(=O)C1 (centres undefined) -14%
O=C(CCc1ccccc1)NNc1ccc(F)cc1 5.59%
CC1(C(=O)Nc2ccc3c(c2)OCCO3)CN(S(C)(=O)=O)CC(=O)N1Cc1cccc(F)c1 (centres undefined) 11.6%
O=C(c1ccc(Cl)c(S(=O)(=O)N2CCCCCC2)c1)N1CCN(c2ccc(O)cc2)CC1 11.3%
COc1ccc(C)cc1-n1nnnc1SCC(=O)c1cc(C)n(Cc2ccco2)c1C -49.1%
CCN(CC)S(=O)(=O)c1cccc(-c2n[nH]c(=S)n2/N=C/c2ccc(C(=O)OC)cc2)c1 20.2%
CCN(C(=O)CSc1nnnn1-c1ccccc1OC)C1CCS(=O)(=O)C1 (centres undefined) -1.01%
Cc1ccc(NC(=O)CCN2C(=O)c3ccccc3C2=O)cc1C -6.43%
Cc1n[nH]c(C)c1S(=O)(=O)N1CCCC(C(=O)Nc2ccc(Br)cc2)C1 (centres undefined) 10.9%
Cc1cccc(N2Cc3ccccc3C2=NC(=O)c2ccc(Cl)nc2)c1 -92.3%
O=[N+]([O-])c1ccc(CN2CC(N3CC=CC3)CS2(=O)=O)cc1 (centres undefined) 3.7%
CC(=O)Nc1c2c(nn1-c1ccc(C)cc1C)CS(=O)C2 (centres undefined) 4.45%
NS(=O)(=O)c1cc(Cl)c(Cl)c(S(N)(=O)=O)c1 -2.27%
CC(=O)Nc1ccc(C(=O)CSc2nnc(Cc3ccccc3)o2)cc1 -43.3%
COc1ccc(OC)c(NC(=O)C2CCCN2S(=O)(=O)c2cccc3nsnc23)c1 (centres undefined) 16.7%
Cc1ccc(CC(=O)N(C)CC(=O)N(CC(C)C)c2c(N)n(CC(C)C)c(=O)[nH]c2=O)cc1C 10.3%

inhibition, active:
O=[N+]([O-])/C=C/c1ccc2c(ccn2Cc2ccccc2)c1 92.5%
COC(=O)Cc1[nH]n(-c2nc3ccccc3s2)c(=O)c1C(C)=Nc1ccc(OC)cc1 80.1%
Cc1ccsc1C(=O)OCC(=O)c1cc(C)n(CC2CCCO2)c1C (centres undefined) 64.7%
O=C1C(Cl)=C(Oc2ccccc2)C(=O)c2ccccc21 88.1%
O=C(O)c1cccc(N=NN2CCCCCC2)c1 42.7%
CCN(CC)S(=O)(=O)c1ccc(NC(=O)c2cccnc2Cl)c(NC(=O)c2cccnc2Cl)c1 86.1%
O=C(Nc1ccc2c(c1)OCCO2)C1CCCC1 41.3%
C=CCn1c(C)cc(C2=NNC(=NCC)SC2)c1C 92.7%
O=C(CCCN1C(=O)/C(=C/c2ccco2)SC1=S)Nc1ccccc1 45.3%
CCN1CCN(CCNC(=O)c2ccc3c(c2)NC(=O)/C(=C\c2cccc(Cl)c2)S3)CC1 90.6%
Cc1ccc(N(Cc2cc(=O)[nH]c3ccccc23)C(=O)CCl)cc1 45.7%
Cc1ccc(CS(=O)(=O)c2ncc(Cl)c(C(=O)Nc3nnc(C)s3)n2)cc1 94.4%
CC(C)C[C@@H](N)c1nnc(SCC(=O)c2ccc(Cl)cc2)o1 56.9%
COc1ccc(NC(=O)/C(Cl)=C(/Cl)S(=O)Cc2ccc(C)cc2)cn1 (centres undefined) 90.8%
CCCc1[nH]nc2c1C(C1CC=CCC1)C(C#N)=C(N)O2 (centres undefined) 52.3%
Cc1c(CCC(=O)O)c(=O)oc2c(C)c(OCc3ccccc3Cl)ccc12 44.6%
COc1cc2c(cc1O)C(SC)=NC(C)(C)C2 89.4%
O=C(/C(=C/c1cccc(Cl)c1)c1nc2ccccc2[nH]1)c1ccccc1 92.8%
Cc1cccc(NC(=O)c2nc(S(=O)(=O)Cc3ccccc3)ncc2Cl)c1 86.7%
CCCSC(=S)NC1CCS(=O)(=O)C1 (centres undefined) 41.3%
